Laboratory results published in the supplement of paper PMC6555819.

Assays:
Test in all cases: PBM binding z-score (relative to random genomic background probes); higher = stronger binding; sequences stand for … in GC…GCGATTGACAGCGTAGAATGAAGG
[1] = test system: RARb homodimer (NR concentration 270 nM)
How it was run: (§1)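 Custom Agilent 4×180K protein-binding microarrays carried double-stranded probes. Their 34-nt variable regions held direct-repeat seeds, single-nucleotide variants, half-site ablations and random human genomic background sequences. Arrays were incubated 1 h with ligand-free nuclear receptor dimers in PBS pH 7.4, 2% milk, 0.02% Triton X-100, 1 mM DTT, 0.2 mg/mL BSA and 0.4 mg/ml salmon testes DNA. Antibodies against each partner (one per run) detected binding, and scanned fluorescence was regression-normalized. Binding z-scores use random background probes as reference.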

[2] = test system: RARg:RXRa (NR concentration 270 nM, RXRa partner concentration 90 nM)
How it was run: as §1

[3] = test system: RARg homodimer (NR concentration 270 nM)
How it was run: as §1

[4] = test system: RXRa DBDmut IVT, anti-RXR (DBD mutation: RXRa K156A/R161A, NR concentration 90 nM)
How it was run: as §1

[5] = test system: RXRa homodimer (NR concentration 180 nM)
How it was run: as §1

[6] = test system: THRa:RXRa (NR concentration 90 nM, RXRa partner concentration 90 nM)
How it was run: as §1

[7] = test system: THRa homodimer (NR concentration 90 nM)
How it was run: as §1

[8] = test system: VDR homodimer (NR concentration 270 nM)
How it was run: as §1

Sequence	PBM binding z-score [1]	PBM binding z-score [2]	PBM binding z-score [3]	PBM binding z-score [4]	PBM binding z-score [5]	PBM binding z-score [6]	PBM binding z-score [7]	PBM binding z-score [8]
ACTTACGGGTCAACTAGGTTATAGCACGCGTATA	3.63	5.71	5.16	2.08	5.82	3.52	0.857	2.03
AGAATGAGGTTATACGTAGATCATGGAAGAAAGT	1.02	2.06	1.29	1.74	2.45	2.42	0.532	0.975
ATCGAAAGGTCGTGAGGTGAGTATTCAGAAAGGC	3.27	4.51	4.1	1.91	5.4	3.48	1.52	0.921
CATAGTTGGTCAGGAGGTCACACACCGGATATGA	4.18	5.09	4.47	0.639	4.6	3.46	2.32	3.09
ATCGAAAGGTCGAAGGTGAGGATACCCACCCGAA	2.56	4.41	3.84	0.413	5.16	3.1	1.1	0.293
TCATATAGGTTATACAGGTGAAAGTCGGCATCTA	1.48	1.73	1.29	2.09	2.2	1.92	0.477	0.534
TCTAGCCGGCCAGAGGGTCACTCAAGAGGTACGG	2.6	2.42	2.26	-0.0421	2.31	1.44	-0.64	-0.169
